Bioassay records as filed in PubChem BioAssay.
GLP-1R inv ag: acts as inverse agonist at human GLP-1 receptor; P43220; Potency, µM (doses to about 38.3 µM), for the others: at the highest dose activity change, negative = inhibition, hits mostly inhibitors; HEK293 GLP-1R CRE-luciferase, luminescence, 24 h; GLP-1R form is constitutively active; 410,000 compounds, 1.6% hits; AID 624417; note: potency is the fitted concentration of half-maximal effect; % is set by controls: 0 for no effect and ±100 for the full control effect; nearly all actives have a fitted effect of over 55% in size
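HEK293 cells stably co-expressing a cAMP-responsive luciferase reporter and constitutively active GLP-1R were seeded, incubated 12 h, then exposed to compounds for 24 h at 37 C. Luminescence was read 12 min after detection reagent; inverse agonists lower signal.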
HEK293 tox: cytotoxicity in counter-screen for GLP-1R inverse agonists; HEK293 cAMP-luciferase reporter cells, luminescence, 24 h; 410,000 compounds, 0.13% hits; Potency, µM (titrated, usually from 38.3 µM), inactives show at the highest dose activity change, negative = inhibition, hits mostly inhibitors; AID 624418;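 note: loss of luciferase light is scored as toxicity; potency is the fitted concentration of half-maximal effect; % is set by controls: 0 for no effect and ±100 for the full control effect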
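MLSMR compounds, 24 hr on cells at 37 deg C/5% CO2; luminescence after luciferase reagent (12 min RT). Inhibition counted as the undesired cytotoxic outcome.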
GLP-1R agonist: GLP-1 receptor (human) agonism; HEK293 GLP-1R CRE-luciferase, luminescence, 4-6 h; cells express a hypersensitive GLP-1R form; Potency, µM (doses to about 45.6 µM), for inactives: at the top dose activation, actives largely listed as activators; 380,000 compounds, 0.007% hits; note: potency is the fitted concentration of half-maximal effect; % of control where 0% means no effect
TRPML1 blocker: inhibitors of human TRPML1 channel; TRPML1-inducible cells, Ca2+ dye fluorescence, FDSS; hits give low values; inhibition of EC80 agonist-evoked calcium signal; AID 624415; activity change, negative = inhibition, % (test concentration not listed); 390,000 compounds, 0.02% hits; in the data active = activity change below about -50%; inconclusive = between about -30% and that limit;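 note: stimulus is agonist 54-4 at its EC80 concentration; % is set by controls: 0 for no effect and ±100 for the full control effect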
Target sequence (Q9GZU1 whole entry, looked up): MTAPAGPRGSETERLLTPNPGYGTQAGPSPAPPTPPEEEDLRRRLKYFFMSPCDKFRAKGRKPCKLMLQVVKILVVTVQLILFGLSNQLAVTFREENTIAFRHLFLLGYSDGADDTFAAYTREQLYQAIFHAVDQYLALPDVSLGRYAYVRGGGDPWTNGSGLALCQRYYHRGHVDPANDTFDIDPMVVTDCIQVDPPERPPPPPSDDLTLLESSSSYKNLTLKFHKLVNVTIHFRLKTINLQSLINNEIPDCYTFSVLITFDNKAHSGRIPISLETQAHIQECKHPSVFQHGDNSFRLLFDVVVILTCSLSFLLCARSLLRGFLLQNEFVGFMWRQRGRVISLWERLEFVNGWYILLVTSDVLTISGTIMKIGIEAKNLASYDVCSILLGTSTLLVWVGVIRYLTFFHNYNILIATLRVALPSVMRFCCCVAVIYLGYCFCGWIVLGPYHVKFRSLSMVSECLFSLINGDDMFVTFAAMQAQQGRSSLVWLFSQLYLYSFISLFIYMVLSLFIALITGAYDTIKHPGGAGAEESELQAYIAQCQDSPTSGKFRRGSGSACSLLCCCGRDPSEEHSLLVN
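Tet-induced TRPML1-DL cells loaded with Ca8 no-wash calcium dye were read kinetically on FDSS. Compound addition was followed by EC80 agonist 54-4 (4 uM final); inhibition was read over 110 s.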
TRPML1 agonist: human mucolipin-1 channel agonism | Q9GZU1 | TRPML1-expressing cells, Ca2+ dye fluorescence, FDSS | activation, % (test concentration not listed) | 410,000 compounds, 0.12% hits | AID 624414; in the data active = activation above about 50%; inconclusive = mostly about 30% to 49%; note: 0% is about no effect
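Tet-induced TRPML1-DL cells, 1,500 per well, cultured overnight, were loaded with a no-wash Ca2+ dye for 45–90 min. Calcium fluorescence was recorded on the FDSS for 110 s after compound addition, before the EC80 agonist (4 uM 54-4) was added.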
An asterisk follows results filed as active; i = inactive; ? = inconclusive; nt = not tested or not shown. An excerpt weighted towards active compounds, which were near 1.8% of everything screened. Unless noted, calls come from the whole dose curve; as a rule, active = well fitted curve in the direction sought with a large enough effect; inconclusive = small, poorly fitted or top-dose-only effect, or another doubt; inactive = no such curve, though single readings can be large; an effect the other way counts as inactive or inconclusive.

SMILES	GLP-1R inv ag	HEK293 tox	GLP-1R agonist	TRPML1 blocker	TRPML1 agonist
Cc1ccc(CSC2=Nc3ccccc3C3=NC(CCC(=O)NCCc4ccccc4)C(=O)N23)cc1 (configuration not stated)	-23%	0%	nt	3	1
Fc1ccc(Nc2nc(SCc3cccc(Cl)c3)nc3ccccc23)cc1	11µM*	-14%	nt	15	1
CCOc1ccc(Nc2c(S(=O)(=O)c3ccc(C)cc3)cnc3ccc(F)cc23)cc1	-12%	-13%	nt	-13	63*
CC(=O)CCc1ccc(OCC(=O)Nc2cccc(S(=O)(=O)N(C)c3ccccc3)c2)cc1	11µM*	8%	3%	-1	1
CCc1ccc(NC(=O)CCc2ccc(CC)o2)cc1	10µM*	-21%	-2%	-11	1
COc1ccc(S(=O)(=O)N(CC(=O)Nc2cc(C)ccc2OC)Cc2ccccc2)cc1	?	1%	nt	4	1
O=C(c1cc(COc2ccc(F)cc2Cl)on1)N1CCN(C2CCCC2)CC1	?	-16%	18%	5	-1
COc1cc(-c2nc(Cn3nnc(C(=O)Nc4cccc(Cl)c4)c3C)c(C)o2)cc(OC)c1OC	18%	2%	-1%	-13	0
Cc1cccc2sc(N(Cc3cccnc3)C(=O)C3COc4ccccc4O3)nc12 (configuration not stated)	1%	16%	nt	-13	0
CC1CCN(c2nc3ccc(C(=O)NC(C)C)cc3s2)CC1	5µM*	6%	nt	-20	1
Cc1cc(C)c(OCCOCCN2CCCC2)c(C)c1	?	-3%	13%	-16	1
C[N+]1(C)CCN(C[C@@](O)(c2ccccc2)C2CCCCC2)CC1	nt	nt	5%	nt	nt
Fc1cccc(NC(=S)NCc2ccccn2)c1	?	10µM*	3%	2	2
CCc1nn(CC(=O)N2CCN(c3cccc(C)c3C)CC2)c(=O)c2cc3occc3n12	16%	7%	nt	?	0
CCCN1CCN(C(=S)Nc2ccc3nc(N4CCN(CC)CC4)cc(C)c3c2)CC1	4µM*	3.2µM*	10%	23	0
CC(C)(C)C(=O)NC(=S)NNC(=O)c1sc2ccccc2c1Cl	?	-7%	-10%	0	71*
N#C/C(=N\Nc1ccc(S(=O)(=O)N2CCOCC2)cc1)C(N)=S	?	?	-1%	1	0
Cc1cc(N2CCN(C)CC2)nc2ccc(NC(=S)NCc3cccs3)cc12	1µM*	?	2%	64	0
CCOc1ccc(CCNC(=O)c2sc3ncccc3c2-n2c(C)ccc2C)cc1	?	9%	nt	-26	2
CC[C@H](C)[C@@H](NC(=O)O[C@@H]1C(=O)c2cc(Br)ccc2O[C@H]1c1cccc(OC)c1)C(=O)OC	?	1%	-2%	-8	0
CN1CCN(CCOc2ccc(Cc3ccccc3)cc2)CC1	11µM*	-1%	7%	-5	0
CCOc1ccc(CCNc2ncnc3onc(C)c23)cc1OCC	-21%	-5%	nt	22	0
CCCCc1nc(NCCNC(=O)c2ccccc2)c(C#N)c2c1CSC(C)(C)C2	8.9µM*	?	-34%	-3	6
Cc1cc(C)n2c(Nc3cccc(C(F)(F)F)c3)c(-c3ccsc3)nc2n1	?	-15%	nt	10	0
CC(C)NC(=S)N/N=C/C1=CCC2CC1C2(C)C (configuration not stated)	8.9µM*	?	17%	33	2
SMILES	GLP-1R inv ag	HEK293 tox	GLP-1R agonist	TRPML1 blocker	TRPML1 agonist
Cc1cccc(-n2c(CCc3ccccc3)nnc2SCC(=O)c2ccccc2)c1	5µM*	?	-2%	8	1
COCCNCc1nc2sc(C)c(-c3ccccc3)c2c(=O)[nH]1	11µM*	?	9%	-14	-1
COc1ccc(S(=O)(=O)N(C(=O)c2ccncc2)c2ccc3oc(C)c(C(C)=O)c3c2)cc1	3.2µM*	-25%	nt	8	1
Cc1ccc(S(=O)(=O)N(Cc2ccccc2)c2ccccc2C(=O)N2CCCCC2)cc1	8.9µM*	?	8%	-8	0
CCOC(=O)C(=NCCOC)NNc1cc(Cl)ccc1Cl	2.8µM*	-9%	21%	11	2
Cc1ccc(C(=O)NCCNc2ccc([N+](=O)[O-])cc2C(F)(F)F)cc1	10µM*	?	2%	7	2
Cc1ccc(C)c(C(=O)CSc2nc3cc(C(=O)NC4CCCC4)ccc3c(=O)n2CC2CCCO2)c1 (configuration not stated)	4%	3%	nt	21	-1
CCOc1ccc(NS(=O)(=O)c2cccc(C(=O)N3CCN(C/C=C/c4ccccc4)CC3)c2)cc1	10µM*	-29%	-11%	6	-1
O=C(N/N=C/c1ccc[nH]1)c1ccccc1OCc1ccc(F)cc1	12%	1%	19%	11	1
O=C(CSc1nc2c([nH]c3ccccc32)c(=O)n1-c1ccccc1)N1CCc2ccccc21	-9%	1%	nt	-12	0
COC(=O)c1ccc(NC(=O)CC2C(=O)N(c3cccc(C)c3)C(=O)N2C2CCCC2)cc1 (configuration not stated)	-21%	-5%	nt	9	0
O=C1CN(C(=O)c2ccc(Cl)cc2Cl)C(c2ccc(F)cc2)c2cc(F)ccc2N1 (configuration not stated)	?	0%	nt	1	1
N#Cc1c(SCC(=O)O)nc(N2CCCCC2)c2c1CCCC2	-4%	-5%	4%	2	-1
Cc1ccccc1-c1nc(CS(=O)(=O)CC(=O)Nc2c(C)cccc2C)c(C)o1	-29%	-4%	0%	4	0
Cc1cccc(NC(=O)c2cnn(-c3ccccc3)c2-n2cccc2)c1C	-21%	19%	nt	47	0
COc1ccc(C(=O)/C=C2\Sc3ccccc3N2C)cc1	?	0%	5%	-26	0
O=C(Nc1ccc(OCc2cc(=O)n3ccccc3n2)cc1)c1ccccc1Cl	-5%	-2%	nt	28	0
CN(C)Cc1c(O)ccc2cc(-c3nc4ccccc4n3C)c(=O)oc12	2%	i	11%	-10	7
Oc1ccc(Cl)cc1C1C=C(c2ccc3c(c2)OCO3)NC(c2cc(Br)ccc2F)N1 (configuration not stated)	nt	nt	nt	-12	2
Cc1cc(Br)ccc1SCC(=O)NCC(c1ccco1)N1CCCCC1 (configuration not stated)	?	?	3%	1	1
